Results on two compounds are retold here after the supplement of paper PMC9694430.

SMILES strings stand for the structures.

What all share (test): thermal shift delta Tm vs DMSO control; higher = stronger stabilization (binding)
Holding throughout (settings): 12.5 µM; protein concentration 2 µM

One assay deals with LOC_OS02G45750-cb003. In a few lines:
(§1)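 Rice kinase domain constructs were expressed in E. coli, purified, and tested by differential scanning fluorimetry with compound added in DMSO. Each well of a 96-well plate held 19.5 μl of 2 μM kinase in 100 mM potassium phosphate pH 7.5, 150 mM NaCl, 10% glycerol and 5 × SYPRO Orange, and fluorescence was read from 25°C to 95°C at 0.05°C/s. The melting temperature shift is the mean of triplicates, taken against protein with DMSO alone after Boltzmann fitting.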

For the next assay, the system named is LOC_OS02G54510-cb004. In a few lines:
as §1

For the next assay, the system named is LOC_OS03G04050-cb001. The method in brief: as §1
The next assay concerns LOC_OS03G12390-cb001. In a few lines: as §1
The test system of a further assay is LOC_OS03G27990-cb004. The method in brief:
as §1

In another assay the test system is LOC_OS03G50450-cb001. The method in brief:
as §1

In another assay the test system is LOC_OS03G50810-cb003. In a few lines: as §1
For a further assay, the system named is LOC_OS04G35114-cb001. In a few lines: as §1
A further assay deals with T1, LOC_OS04G38480-cb003.
T1 sequence (whole entry): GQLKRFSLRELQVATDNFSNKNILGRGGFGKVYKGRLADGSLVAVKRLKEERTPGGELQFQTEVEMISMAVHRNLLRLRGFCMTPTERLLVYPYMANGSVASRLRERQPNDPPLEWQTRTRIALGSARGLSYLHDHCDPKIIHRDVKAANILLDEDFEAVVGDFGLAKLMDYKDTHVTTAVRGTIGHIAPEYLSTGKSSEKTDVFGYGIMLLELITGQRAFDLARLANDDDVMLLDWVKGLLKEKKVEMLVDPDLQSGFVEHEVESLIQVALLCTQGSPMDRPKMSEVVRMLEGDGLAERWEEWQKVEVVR
In a few lines:
as §1

A further assay relates to T2, LOC_OS04G41100-cb001.
T2 sequence (whole entry): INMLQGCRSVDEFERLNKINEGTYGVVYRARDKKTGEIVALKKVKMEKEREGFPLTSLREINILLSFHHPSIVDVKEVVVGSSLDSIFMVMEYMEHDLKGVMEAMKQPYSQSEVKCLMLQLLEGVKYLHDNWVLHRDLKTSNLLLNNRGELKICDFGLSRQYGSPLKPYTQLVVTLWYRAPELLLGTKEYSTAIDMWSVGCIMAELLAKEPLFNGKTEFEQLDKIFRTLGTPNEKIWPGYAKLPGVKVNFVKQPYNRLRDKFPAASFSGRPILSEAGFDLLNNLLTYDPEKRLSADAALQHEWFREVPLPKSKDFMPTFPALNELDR
The method in brief: as §1

A further assay relates to LOC_OS04G57630-cb004. The method in brief: as §1
For a further assay, the system named is LOC_OS05G07850-cb002. In a few lines: as §1
The test system of a further assay is LOC_OS05G16824-cb004. The method in brief:
as §1

The test system of a further assay is LOC_OS05G28520-cb001. The method in brief:
as §1

Another assay deals with LOC_OS05G30820-cb001. The method in brief: as §1
In the next assay the test system is LOC_OS05G43570-cb004. The method in brief:
as §1

A further assay concerns LOC_OS06G16330-cb003. The method in brief:
as §1

A further assay deals with T3, LOC_OS06G22820-cb001.
T3 sequence (whole entry): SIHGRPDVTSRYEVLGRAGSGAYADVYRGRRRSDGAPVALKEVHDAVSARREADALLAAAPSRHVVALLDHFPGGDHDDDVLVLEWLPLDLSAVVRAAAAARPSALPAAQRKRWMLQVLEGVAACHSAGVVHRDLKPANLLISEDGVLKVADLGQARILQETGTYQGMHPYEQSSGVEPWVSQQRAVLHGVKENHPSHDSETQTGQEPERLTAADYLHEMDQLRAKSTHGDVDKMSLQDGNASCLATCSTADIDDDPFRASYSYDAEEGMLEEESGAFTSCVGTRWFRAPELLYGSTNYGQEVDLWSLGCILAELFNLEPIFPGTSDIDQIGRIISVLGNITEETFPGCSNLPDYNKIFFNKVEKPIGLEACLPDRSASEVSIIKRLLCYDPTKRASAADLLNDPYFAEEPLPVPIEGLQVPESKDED
In a few lines:
as §1

In a further assay the test system is LOC_OS07G06570-cb004. In a few lines: as §1
The subject of another assay is LOC_OS07G07230-cb001. The method in brief:
as §1

LOC_OS06G16330-cb003, sequence (as listed by the source): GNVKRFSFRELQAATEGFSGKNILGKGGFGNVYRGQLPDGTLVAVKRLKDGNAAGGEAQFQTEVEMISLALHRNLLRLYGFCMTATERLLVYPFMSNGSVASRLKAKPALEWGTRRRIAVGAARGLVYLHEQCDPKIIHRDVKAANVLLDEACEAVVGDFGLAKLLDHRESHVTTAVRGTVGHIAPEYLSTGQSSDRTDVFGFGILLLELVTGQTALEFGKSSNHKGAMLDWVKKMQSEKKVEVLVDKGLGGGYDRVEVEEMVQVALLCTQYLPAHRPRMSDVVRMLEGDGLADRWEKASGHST

`CCOc1cc2ncc(C#N)c(Nc3ccc(F)c(Cl)c3)c2cc1NC(=O)/C=C/CN(C)C` [Pelitinib (EKB-569)]: the “thermal shift delta Tm” value in the assay with LOC_OS02G45750-cb003 turned out to be 4.93 °C; with LOC_OS02G54510-cb004, 0.37 °C; in the assay on LOC_OS03G04050-cb001, 0.32 °C; in the assay on LOC_OS03G12390-cb001, 0.42 °C; in the assay with LOC_OS03G27990-cb004, 3.2 °C; in the assay with LOC_OS03G50450-cb001, 0.73 °C. The “thermal shift delta Tm” value with LOC_OS03G50810-cb003 turned out to be 1.15 °C; in the assay with LOC_OS04G35114-cb001 it was 5.5 °C; in the assay with LOC_OS04G38480-cb003, 0.56 °C; with LOC_OS04G41100-cb001, 0.56 °C; in the assay on LOC_OS04G57630-cb004, 0.32 °C; with LOC_OS05G07850-cb002, 2.2 °C. Moreover, the “thermal shift delta Tm” value is -1.87 °C in the assay with LOC_OS05G16824-cb004; -0.33 °C in the assay on LOC_OS05G28520-cb001; 0.56 °C with LOC_OS05G30820-cb001; 0.2 °C with LOC_OS05G43570-cb004; 2.16 °C in the assay with LOC_OS06G16330-cb003; 0.39 °C in the assay on LOC_OS06G22820-cb001. Also, the “thermal shift delta Tm” value in the assay with LOC_OS07G06570-cb004 came to 0.65 °C; with LOC_OS07G07230-cb001, 0.56 °C.

For the compound `Cc1ccc(C(=O)Nc2ccc(CN3CCN(C)CC3)c(C(F)(F)F)c2)cc1C#Cc1cnc2[nH]ncc2c1` [GZD824 Dimesylate], the “thermal shift delta Tm” value with LOC_OS02G45750-cb003 was 10.6 °C; with LOC_OS03G04050-cb001 it was 0.96 °C; in the assay on LOC_OS03G12390-cb001, 3.54 °C; in the assay with LOC_OS03G27990-cb004 it was 1.61 °C; in the assay with LOC_OS03G50450-cb001 it was 1.08 °C; in the assay on LOC_OS03G50810-cb003 it was 6.3 °C. Further, the “thermal shift delta Tm” value amounted to 1.99 °C in the assay on LOC_OS04G35114-cb001; 1.28 °C in the assay with LOC_OS04G38480-cb003; 2.67 °C in the assay on LOC_OS04G41100-cb001; 6.01 °C in the assay with LOC_OS04G57630-cb004; 13.9 °C in the assay on LOC_OS05G07850-cb002; 2.52 °C in the assay with LOC_OS05G16824-cb004. Also, the “thermal shift delta Tm” value in the assay on LOC_OS05G28520-cb001 came out at 0.74 °C; with LOC_OS05G30820-cb001, 2.1 °C; in the assay on LOC_OS05G43570-cb004, 1.6 °C; with LOC_OS06G16330-cb003 it was 5.01 °C; with LOC_OS06G22820-cb001 it was 0.3 °C; in the assay with LOC_OS07G06570-cb004 it was 0.65 °C. In addition, the “thermal shift delta Tm” value with LOC_OS07G07230-cb001 amounted to 1.45 °C.
